Assay outcomes: PubChem BioAssay, several laboratories
Arbovirus inh: antivirals against arbovirus infection, primary screen, cell-based, full library, 10K replicate subset; 200,000 compounds, 0.37% hits; inhibition, % at 10 µM; arbovirus infection cell-based antiviral screen; in the data active means inhibition above about 30%
Mcl1 Noxa PPI: Mcl-1/Noxa binding inhibitors, primary screen, biochemical, TR-FRET, 1536-well; inhibition, % at 21.7 µM; TR-FRET Mcl-1/Noxa peptide binding, 2 h; Induced myeloid leukemia cell differentiation protein Mcl-1 (Homo sapiens), Q07820; 220,000 compounds, 1.5% hits; AID 1022, 2008;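 active means compounds that cut the protein-peptide binding signal by more than 50% relative to plate controls in a single-dose test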;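 further: His-tagged Mcl-1 with rhodamine Noxa BH3 peptide and terbium anti-His antibody; 0% = Mcl-1 plus Noxa peptide wells and 100% = peptide-only wells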
Mcl1 Bid PPI: Mcl-1/Bid binding inhibitors, primary screen, biochemical, TR-FRET, 1536-well; TR-FRET Mcl-1/Bid-Dy647 peptide binding; Induced myeloid leukemia cell differentiation protein Mcl-1 (Homo sapiens), Q07820; inhibition, % at 21.7 µM; 220,000 compounds, 0.97% hits;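 active means compounds that cut the binding signal by more than half at the single screening dose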;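 further: His-tagged Mcl-1 with europium anti-His antibody binding Bid BH3 peptide; 0% = Mcl-1 plus peptide wells and 100% = peptide-only wells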
Bim-Mcl-1: inhibitors of Bim peptide binding to Mcl-1, primary screen, biochemical, bead-based flow cytometry, multiplex; Induced myeloid leukemia cell differentiation protein Mcl-1 (Homo sapiens), Q07820; Bim peptide-Mcl-1 binding; inhibition, % at 10 µM; 190,000 compounds, 0.1% hits; AID 1009, 2008; in the data active means inhibition above about 40%;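 further: 0% = no compound tracer wells and 100% = peptide blocker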
14-3-3 Bad inh: inhibitors of 14-3-3 zeta/Bad binding, primary screen, biochemical, TR-FRET, bovine 14-3-3 zeta. TR-FRET 14-3-3zeta/Dy647-pBad peptide displacement, 1 h. AID 781, 2007. inhibition, % at 21.7 µM. 220,000 compounds, 0.71% hits;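 active means inhibition above about 70%, limit read from the data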;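 further: 0% = full 14-3-3 plus peptide FRET controls and 100% = background without 14-3-3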
Target sequence (P63103 whole entry, looked up): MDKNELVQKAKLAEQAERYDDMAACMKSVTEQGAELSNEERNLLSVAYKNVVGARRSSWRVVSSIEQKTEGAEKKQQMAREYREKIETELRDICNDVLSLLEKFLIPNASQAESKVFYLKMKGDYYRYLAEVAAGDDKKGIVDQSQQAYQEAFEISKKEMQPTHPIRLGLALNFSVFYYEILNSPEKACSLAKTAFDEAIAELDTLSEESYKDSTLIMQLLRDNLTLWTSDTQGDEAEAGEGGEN
The depositor's hits bear a star; nt = no result given. Only some compounds are listed: those with a hit (about 3% of all), similar ones and a draw of the others.

SMILES	Arbovirus inh	Mcl1 Noxa PPI	Mcl1 Bid PPI	Bim-Mcl-1	14-3-3 Bad inh
CCN1CCN(CCOc2ccccc2-c2ccccc2)CC1	-13.1	12.3	20.3	-1.0	28.7
CCOC(=O)CC(C(=O)OCC)P(=O)(c1ccccc1)c1ccccc1 (centres undefined)	0.9	6.2	-5.8	-2.0	5.3
COc1ccc(C2C(C#N)=C(N)OC3=C2C(=O)CCC3)c(OC)c1OC (centres undefined)	4.1	16.2	-95.8	0.0	-11.4
CCCn1c(N)c(C(=O)CSc2nc3ccccc3c(=O)n2Cc2ccccc2)c(=O)[nH]c1=O	-34.6	-130.1	-44.7	2.0	60.8
COc1ccc(N=C(N)SCc2ccccn2)cc1	-0.8	42.4	67.4*	-2.0	47.1
CCOC(=O)c1c(C)oc2c1c(C(c1ccccc1)N1CCOCC1)c(O)c1ccccc12 (centres undefined)	-37.5	57.6*	59.8*	1.0	1.1
CCn1c(CSc2nnc(-c3ccncc3)n2C)nc2cc(C(=O)O)ccc21	nt	7.5	-28.6	nt	2.2
O=C(O)c1cccc(-c2ccc(/C=N/Nc3ccc([N+](=O)[O-])cc3)o2)c1	nt	23.0	-51.0	nt	-4.8
COC(=O)c1ccc(-n2nnnc2SCC(=O)Nc2ccccc2OC)cc1	6.1	-31.1	18.8	2.0	12.9
O=C(N/N=C/c1cccc(OC(=O)N2CCOCC2)c1)c1cccs1	-14.8	1.5	4.8	0.0	8.1
O=C(NN1CCOCC1)c1cccc(COc2cccc(Br)c2)c1	-2.3	2.9	-8.6	0.0	92.7*
O=C(CCSc1ccc(Cl)cc1)c1cccs1	-4.3	56.7*	-5.9	-6.0	4.6
Cc1sc(NC(=O)c2cc(-c3ccccc3)nc3ccccc23)c(C(N)=O)c1C	12.8	8.8	-7.6	-9.0	-17.5
Cc1cc(=O)[nH]c(SCC(=O)c2ccc3c(c2)NC(=O)CO3)n1	nt	18.1	96.8*	nt	3.5
O=C(/C=C/c1ccco1)Nc1cc(Cl)ccc1C(=O)O	41.7*	22.0	0.2	-2.0	11.6
COc1ccc(N2CCN(CC(O)COc3ccccc3[N+](=O)[O-])CC2)cc1 (centres undefined)	9.7	33.5	-0.8	-3.0	10.5
O=C(O)CCN1C(=O)/C(=C\c2ccc(-c3nc4ccccc4s3)o2)SC1=S	26.0	102.2*	95.0*	25.0	17.2
COc1cc(OC)cc(C(=O)N[C@H](C(=O)OCC(=O)NC(=O)c2cccn2C)C(C)C)c1	0.4	15.7	91.8*	0.0	-13.0
Cc1ccc(NS(=O)(=O)c2ccc(OCC(=O)NCC3CCCO3)cc2)cc1 (centres undefined)	4.0	11.3	-32.5	-3.0	-11.2
CCOC(=O)Cn1c(-c2ccccc2)nc2ccccc2c1=O	-2.4	14.4	0.3	0.0	-1.9
CC(=O)Nc1ccc(S(=O)(=O)NC2(C(F)(F)F)C(=O)Nc3c2c(=O)n(C)c(=O)n3C)cc1 (centres undefined)	5.0	52.4*	-128.7	0.0	9.3
N=C1/C(=C/c2cccn2Cc2ccc(Cl)cc2)C(=O)N=C2SC=CN12	-4.3	35.7	53.7*	-1.0	24.9
CCN(CC)c1ccc(NC(=O)c2c(OC)cccc2OC)c(C)c1	37.9*	16.1	-34.1	0.0	-1.4
COc1ccc(CN2CCN(C(=O)CC(C)C)CC2)c(OC)c1OC	6.1	5.6	30.0	-1.0	73.0*
CCOP(=O)(OCC)c1nc(-c2cccc3ccccc23)oc1NCc1ccc(OC)cc1	-26.9	15.5	-10.3	-2.0	-9.9
SMILES	Arbovirus inh	Mcl1 Noxa PPI	Mcl1 Bid PPI	Bim-Mcl-1	14-3-3 Bad inh
Cc1c(C(=O)N2CCc3ccccc3C2)oc2ccc(S(=O)(=O)N3CC(C)CC(C)C3)cc12 (centres undefined)	4.9	18.3	-9.0	-10.0	16.5
Cc1cc(N/N=C/c2ccc(O)c(C)c2O)nc(-c2ccccc2O)n1	-35.7	89.2*	74.6*	-2.0	26.2
O=c1[nH]c2c(s1)C(c1ccc(O)cc1)C1C3CCC(C3)C1S2 (centres undefined)	4.6	54.5*	48.2	0.0	4.8
CC(=O)CCCCn1cnc2c1c(=O)n(C)c(=O)n2C	-0.7	11.9	-5.1	2.0	-1.0
COCCNC(=O)c1ccc2c(=O)n(CCOC)c(=O)[nH]c2c1	4.7	13.3	-11.0	-5.0	84.7*
O=C(CNc1n[nH]c(=O)[nH]c1=O)N/N=C/C=C/c1ccccc1	nt	2.8	3.8	nt	-0.8
